# M1 PAM parental: M1 PAM counterscreen hit in parental CHO-K1 cells. ATP EC20, Fluo-8 calcium fluorescence; 0% at ATP EC20, 100% at ATP max. 360,000 compounds, 0.02% hits. activation, % at 3 µM;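 active = activation above the run cutoff, the mean activation of all test compounds plus 3 SD, cut at about 40% in these data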;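 note: peak over basal fluorescence ratio in a 140 s read after ATP addition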
# M1 PAM: positive allosteric modulators of human M1 muscarinic receptor; CHO-K1 hM1, Fluo-8 calcium fluorescence, ACh EC20; 0% = ACh EC20, 100% = maximal ACh; 360,000 compounds, 0.088% hits; activation, % at 3 µM; in the data active = activation above about 19%, passing the limit was not always enough
# Target sequence (P11229 whole entry, looked up): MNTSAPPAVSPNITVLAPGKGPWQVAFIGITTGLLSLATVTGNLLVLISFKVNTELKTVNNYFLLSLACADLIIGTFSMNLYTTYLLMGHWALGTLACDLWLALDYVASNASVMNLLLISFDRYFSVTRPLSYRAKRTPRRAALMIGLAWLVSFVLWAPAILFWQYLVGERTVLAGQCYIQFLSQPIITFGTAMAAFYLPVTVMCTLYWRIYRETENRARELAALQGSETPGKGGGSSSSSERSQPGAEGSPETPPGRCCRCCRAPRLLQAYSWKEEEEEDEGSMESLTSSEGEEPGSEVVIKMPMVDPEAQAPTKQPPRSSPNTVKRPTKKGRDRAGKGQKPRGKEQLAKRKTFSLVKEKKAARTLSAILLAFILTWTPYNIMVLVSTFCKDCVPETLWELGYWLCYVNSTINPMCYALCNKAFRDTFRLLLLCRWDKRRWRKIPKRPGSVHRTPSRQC
# CHRM1 antagonist: blocks human M1 muscarinic receptor; P11229; CHO-K1 hM1, Fluo-8 calcium fluorescence, ACh EC80 antagonist; inhibition, % at 3 µM; 360,000 compounds, 1.3% hits;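 active = percent inhibition above its own plate's cutoff, namely the mean of that plate's compound wells plus 3 SD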;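 note: peak over basal fluorescence ratio during 140 s after agonist addition; 0% = ACh EC80 plus DMSO and 100% = DMSO alone without agonist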
# CHRM1 agonist: activates human CHRM1 receptor | P11229 | activation, % at 3 µM | CHO-K1 hM1, Fluo-8 calcium fluorescence, agonist mode; 0% DMSO, 100% acetylcholine EC100 | AID 588814 | 360,000 compounds, 0.33% hits;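 active = activation above the run's mean compound activation plus 3 SD, cut at about 16% in these data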;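 note: peak over basal fluorescence ratio within a 140 s kinetic read after compound addition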
# M1 ag parental: counter-screen for M1 agonists: effect in parental CHO-K1 cells | Fluo-8 calcium fluorescence; scaled to maximal ATP response, vehicle zero | activation, % at 3 µM | 360,000 compounds, 0.48% hits; in the data active = activation above about 15%;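 note: untransfected CHO-K1 host cells lacking M1 receptor as counterscreen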
# CHO-K1 Ca antag: nonselective inhibitor or artifact in parental CHO-K1 cells; ATP-induced calcium, Fluo-8 fluorescence; inhibition, % at 3 µM; 360,000 compounds, 0.6% hits; AID 602250;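 active = inhibition above a per-plate cutoff, the plate's mean sample inhibition plus 3 SD, cut at about 24% in these data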;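 note: 0% = DMSO plus EC80 ATP and 100% = DMSO alone without ATP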
# Active calls of the source: *; / = no result shown. A selection: hits, their analogues and other compounds. The true share with any hit is near 2.3%.
SMILES,M1 PAM parental,M1 PAM,CHRM1 antagonist,CHRM1 agonist,M1 ag parental,CHO-K1 Ca antag
CCCCN(C=O)c1c(CC)nc2ccc(C(=O)N3CCCCC3)cn12,14.8,3.6,-9.1,-3.5,1.1,0.3
CCCC(=O)Nc1ccc(NC(=O)c2ccccc2Cl)nc1,-6.5,-9.1,22.0,-1.6,0.3,23.7*
COc1ccc(C(C)(NC(C)=O)c2nc(-c3cccc(F)c3)cs2)cc1 (stereo unspecified),2.4,7.3,-14.1,-4.0,0.1,0.5
COCCN(CC(=O)Nc1cccc(C)c1C)C(=O)c1cc(-c2ccncc2)nc2ccccc12,-6.7,-17.5,34.4*,-1.4,6.1,0.0
Clc1cccc(OCCN2CCCC2)c1,-16.6,0.2,-8.7,-9.2,0.6,12.5
Cc1cccnc1C(NC(=O)C1CCN(Cc2ccc3ccccc3n2)CC1)c1ccc(Cl)cc1 (stereo unspecified),-7.1,-23.7,31.2*,-7.7,0.6,0.7
CCSc1nc2ccccc2c(=O)n1CCc1ccc(OC)c(OC)c1,-17.8,-9.5,24.7*,-3.3,3.0,7.5
CC(=O)Nc1cc(-c2ccccc2CN(C)C)cn2c(-c3ccc(C(C)=O)cc3)cnc12,-4.4,0.6,-3.3,-4.1,0.6,-5.4
CCOC(=O)c1[nH]c2ccc(F)cc2c1NC(=O)Nc1ccccc1OC,9.6,5.0,-9.9,-5.0,16.4*,-1.3
CC(C(=O)c1ccc(-c2ccccc2)cc1)[n+]1ccccc1 (stereo unspecified),7.4,-8.0,-7.7,-5.5,0.2,-4.5
Cc1ccc(-c2nc3cc(C)c(Br)c(C)n3c2Cc2ccsc2)cc1,1.9,/,/,/,-0.2,-27.0
O=C(CCCN1C(=O)/C(=C/c2cccs2)SC1=S)Nc1cccc(O)c1,-4.8,-17.1,24.8*,-1.3,9.3,15.2
CCn1nnnc1NCc1ccc(N2CCCC2)cc1,14.4,-22.3,89.4*,-4.7,0.4,-13.7
Cc1c(Cl)cccc1NC(=S)NCCC(c1ccccc1)c1ccccc1,-5.0,1.8,-6.8,-4.5,0.6,24.4*
O=C(CN1CCCCC1)Nc1nnc(-c2ccc([N+](=O)[O-])cc2)s1,-5.5,-7.2,12.7,-3.1,0.0,28.6*
CC(C)N(C)c1ncnc2c1ncn2[C@H]1CN(Cc2ccc(F)cc2)C[C@@H](CO)O1,-3.0,-0.3,5.5,1.1,1.2,-5.1
O=Nc1c(O)n(Cc2c(Cl)cccc2Cl)c2ccccc12,16.1,-0.7,6.5,36.2*,-0.3,-10.2
CCc1nc2ccc(C(=O)NCCCN3CCCC3=O)cn2c1N(CC)C(=O)NCCc1ccccc1,-1.8,-1.7,1.0,-7.2,0.1,-9.8
COC(=O)[C@@H](Cc1c[nH]c2ccccc12)NCc1cccc(B(O)O)c1,14.1,6.6,-13.3,0.2,1.0,-7.4
CC1(Cc2ccc(F)c(Cl)c2)C(=O)Nc2c(Cl)cccc21 (stereo unspecified),-1.8,1.6,-8.1,-1.1,-0.8,-2.6
O=C(CN1CCc2ccccc21)NCc1ccc2c(c1)OCO2,-15.5,0.3,0.9,-8.5,-0.1,29.1*
CCCS(=O)(=O)NC(=O)C1(C)CCN(C(=O)c2cccc(C(F)(F)F)c2)C1 (stereo unspecified),-5.4,6.8,-0.9,-1.2,-0.2,5.0
N#CC1=C(Nc2ccccc2Cl)SC2(CCCC2)NC1=O,15.1,2.6,-1.9,-5.3,0.5,-4.8
CCN=C1SC(C(=O)Nc2ccc(Cl)c(Cl)c2)CC(=O)N1CC (stereo unspecified),13.0,-4.6,6.7,-0.9,3.9,4.7
Cc1ccc(-c2csc(=Nc3cccnc3)n2CCCn2ccnc2)cc1C,17.6,-26.3,40.9*,-10.4,7.8,-0.3
SMILES,M1 PAM parental,M1 PAM,CHRM1 antagonist,CHRM1 agonist,M1 ag parental,CHO-K1 Ca antag
CN(C)C(CNC(C(=O)Nc1ccc(F)cc1)c1ccccc1)c1ccccc1 (stereo unspecified),9.2,-31.5,83.9*,-7.3,4.1,-15.0
C/C(=N\NC(=O)c1c(Cl)c(C)nn1C)c1ccc(NC(=O)c2ccncc2)cc1,7.0,2.8,-2.2,-5.6,0.5,9.5
CCCCCC(=O)N1C[C@@H](n2cc(C3CC3)nn2)[C@H](O)C[C@@H]1c1ccc(Cl)cc1,1.6,1.5,-0.8,-0.2,0.4,16.3
Cc1cncc(NCc2cccc(Cl)c2)n1,-3.3,-1.3,-2.9,-5.0,-0.1,-1.1
CC(C)c1c(C(=O)N/N=C/c2ccc(C(F)(F)F)cc2)nnn1-c1nonc1N,36.3,20.6,-18.4,21.0*,11.5,-19.8
O=C(CCNC(=O)N1CC(=O)Nc2ccccc21)NCc1ccc(Cl)cc1,3.8,-1.6,0.1,-3.9,-0.2,-1.5
COc1cccc(C(c2nnnn2C2CCCC2)N2CCN(C/C=C/c3ccccc3)CC2)c1OC (stereo unspecified),16.1,-25.2,53.6*,-5.8,-0.3,-15.3
Cc1ccc(-n2nc(C)c3c2OC(N)=C(C#N)C3c2ccc(C)o2)cc1 (stereo unspecified),-7.5,-4.7,-2.8,-1.0,-0.4,-1.9
COc1ccc(Cl)cc1Cn1c(C)c(C(=O)NCc2cccc([N+](=O)[O-])c2)sc1=O,25.9,-31.9,80.0*,-10.6,2.1,-17.4
CC1(C)CC(=O)C=C(Nc2ccc(C(=O)O)cc2)C1,-5.9,-8.1,3.4,-2.0,-0.5,18.3
CCN=C1SC(C(=O)NCCc2ccccc2)CC(=O)N1CC (stereo unspecified),16.7,-13.6,26.0*,-0.8,3.9,3.0
COCCCN1C(=O)C(CC(=O)NCC2CCCCC2)CC(C(=O)N(C)C)=C1C (stereo unspecified),17.9,6.8,-8.6,-0.9,0.5,-21.4
Cc1cnc(C)c(Nc2nc(C(N)Cc3ccc(Cl)cc3)cs2)n1 (stereo unspecified),22.2,2.8,4.7,3.4,6.5,-3.3
Cc1ccc(S(=O)(=O)N2C[C@H]3[C@H]4C(=O)N(Cc5ccccc5)C(=O)[C@H]4CC(=O)[C@H]3[C@@H]2c2ccccc2)cc1,3.5,-7.2,-10.3,-4.4,0.6,-0.6
CCNC(=O)C1CCCN(C(=O)Cc2cccs2)CC1 (stereo unspecified),-4.0,22.6,-29.1,1.9,-0.3,10.0
C[C@@]12C(=O)Nc3ccc(Br)cc3C(=O)N1[C@H]1c3ccccc3OC[C@@H]1[C@@H]2c1ccccc1,12.4,-13.8,26.6*,-3.8,0.5,-6.7
COc1ccc(C(=O)O)cc1S(=O)(=O)NCCCN1CCCC1=O,-8.1,0.2,-19.6,-1.1,-0.3,25.1*
CCc1ccc(NC(=O)C(C)OC(=O)/C=C/c2ccc(O)c(OC)c2)cc1 (stereo unspecified),-12.0,-6.6,-4.0,34.2*,25.2*,-7.5
CN1OC[C@@H]2CN(S(=O)(=O)c3cc(Cl)cc(Cl)c3)[C@H](c3ccc(-c4ccc(C#N)cc4)cc3)C[C@@H]21,7.9,7.3,-3.0,-4.8,0.6,9.0
CCc1cccc(CC)c1N1C(=O)C2=C(SCCCS2)C1=O,-2.3,-15.9,15.7,20.2*,26.4*,12.4
